# In PubChem BioAssay (NCATS):
# Inconclusive results are not listed. Entries that show only a call come without a potency. Calls of active or inactive are those of the source. Unless noted, calls come from the whole dose curve; as a rule, active = well fitted curve in the direction sought with a large enough effect; inconclusive = small, poorly fitted or top-dose-only effect, or another doubt; inactive = no such curve, though single readings can be large; an effect the other way counts as inactive or inconclusive.
# Experiments:
# [1] = molecular target: Atrial natriuretic peptide receptor 2 (Homo sapiens) (UniProt P20594); test: Natriuretic polypeptide receptor (hNpr2) antagonism - Pilot subtype selectivity assay (AID 1347050; calls by dose curve; note: potency is the fitted concentration of half-maximal effect)
# Chain of Atrial natriuretic peptide receptor 2 (Homo sapiens) (P20594 whole entry, looked up): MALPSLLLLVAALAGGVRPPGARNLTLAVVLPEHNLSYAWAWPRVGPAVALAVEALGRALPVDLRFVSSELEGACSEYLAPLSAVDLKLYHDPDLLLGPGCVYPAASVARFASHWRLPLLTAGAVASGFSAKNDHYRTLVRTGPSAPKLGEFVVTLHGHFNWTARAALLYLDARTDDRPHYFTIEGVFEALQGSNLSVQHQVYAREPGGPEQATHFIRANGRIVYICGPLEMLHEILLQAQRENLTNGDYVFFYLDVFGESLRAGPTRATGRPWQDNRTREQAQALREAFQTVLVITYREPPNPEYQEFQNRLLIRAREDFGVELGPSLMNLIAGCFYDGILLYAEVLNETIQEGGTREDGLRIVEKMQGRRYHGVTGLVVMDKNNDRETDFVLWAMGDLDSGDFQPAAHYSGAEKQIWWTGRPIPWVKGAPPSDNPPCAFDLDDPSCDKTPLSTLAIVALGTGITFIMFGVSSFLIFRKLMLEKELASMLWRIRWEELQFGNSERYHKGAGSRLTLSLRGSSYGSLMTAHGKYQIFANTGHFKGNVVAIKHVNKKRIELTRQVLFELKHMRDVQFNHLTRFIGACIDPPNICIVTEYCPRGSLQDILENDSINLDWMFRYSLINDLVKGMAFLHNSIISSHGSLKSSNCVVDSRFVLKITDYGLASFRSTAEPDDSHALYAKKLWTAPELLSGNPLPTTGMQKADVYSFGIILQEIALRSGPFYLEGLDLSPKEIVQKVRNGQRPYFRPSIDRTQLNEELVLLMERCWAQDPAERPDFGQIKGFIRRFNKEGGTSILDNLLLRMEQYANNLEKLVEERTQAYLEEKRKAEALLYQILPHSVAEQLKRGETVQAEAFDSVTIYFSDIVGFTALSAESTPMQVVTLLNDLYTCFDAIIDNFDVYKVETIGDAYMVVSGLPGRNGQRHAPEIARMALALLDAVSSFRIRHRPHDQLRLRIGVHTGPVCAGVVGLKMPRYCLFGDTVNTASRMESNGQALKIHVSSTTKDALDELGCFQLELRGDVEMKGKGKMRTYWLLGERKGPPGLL
# Method in brief: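 HEK293 cells expressing hNpr2 and a GloSensor cGMP luciferase sensor, 1500/well, preloaded 2 h with 2% GloSensor reagent, compound 30 min, then 1 nM hNppC for 20 min. Antagonism from luminescence after versus baseline pre-read; LOPAC in 1:5 titrations.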
# [2] = molecular target: Parathyroid hormone/parathyroid hormone-related peptide receptor (Homo sapiens) (UniProt Q03431); test: qHTS for PTHR1 Agonists: Optimization Screen against the NCGC LOPAC library (AID 1347079);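 note: GloSensor cAMP luminescence in HEK-293 GP2 cells expressing human PTHR1 with IBMX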; note: potency is the fitted concentration of half-maximal effect
# Chain of Parathyroid hormone/parathyroid hormone-related peptide receptor (Homo sapiens) (Q03431 whole entry, looked up): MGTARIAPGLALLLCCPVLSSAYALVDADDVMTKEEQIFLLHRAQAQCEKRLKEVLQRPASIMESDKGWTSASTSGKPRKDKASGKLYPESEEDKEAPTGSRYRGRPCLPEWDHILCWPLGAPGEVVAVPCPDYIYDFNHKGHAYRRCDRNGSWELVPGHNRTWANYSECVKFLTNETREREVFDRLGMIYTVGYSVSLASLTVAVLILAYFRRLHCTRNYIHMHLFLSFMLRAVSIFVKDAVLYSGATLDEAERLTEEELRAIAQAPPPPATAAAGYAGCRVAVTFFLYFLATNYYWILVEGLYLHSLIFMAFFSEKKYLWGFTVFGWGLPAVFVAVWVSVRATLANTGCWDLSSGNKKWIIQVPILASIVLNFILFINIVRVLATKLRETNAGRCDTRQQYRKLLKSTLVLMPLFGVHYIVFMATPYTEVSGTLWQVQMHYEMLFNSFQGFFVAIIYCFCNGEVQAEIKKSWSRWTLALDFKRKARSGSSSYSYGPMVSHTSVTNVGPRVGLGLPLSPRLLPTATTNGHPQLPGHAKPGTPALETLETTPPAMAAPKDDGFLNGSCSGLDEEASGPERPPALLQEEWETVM
# Method in brief: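 Agonist readout: GloSensor cAMP luminescence, read after 15 min at room temperature. HEK-293-derived GP2 line carries PTHR1; compounds tested as a titration for 1 hr at 37C in presence of IBMX. M-PTH (1-15) served as control.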
# [3] = NS1 protein of Zika virus - qHTS assay to identify small molecule inhibitors in human HEK 293 cells (AID 1347053); note: series mostly up to about 46 µM; nearly all actives have a fitted effect of over 55% in size
# Method in brief: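 HEK 293; 20 h pre-culture, 37 C/5% CO2; cpd 1 h pre-infection; ZIKV MR766, MOI = 0.5, 24 h, 37 C; TR-FRET NS1 readout (two anti-NS1 Abs); norm. to no-virus vs infected.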
# [4] = molecular target: T1, Tyrosine-protein phosphatase non-receptor type substrate 1 (Homo sapiens) + Leukocyte surface antigen CD47 (Homo sapiens) (UniProt P78324+Q08722); test: CD47-SIRPalpha protein protein interaction - LANCE assay qHTS validation (AID 1347057; active = well fitted curve in the direction sought with a large enough effect in the signal ratio, with a control signal flat, not every such curve was filed as active; the % refers to the signal ratio; note: series mostly up to about 38 µM)
# T1 sequence (P78324 whole entry, looked up): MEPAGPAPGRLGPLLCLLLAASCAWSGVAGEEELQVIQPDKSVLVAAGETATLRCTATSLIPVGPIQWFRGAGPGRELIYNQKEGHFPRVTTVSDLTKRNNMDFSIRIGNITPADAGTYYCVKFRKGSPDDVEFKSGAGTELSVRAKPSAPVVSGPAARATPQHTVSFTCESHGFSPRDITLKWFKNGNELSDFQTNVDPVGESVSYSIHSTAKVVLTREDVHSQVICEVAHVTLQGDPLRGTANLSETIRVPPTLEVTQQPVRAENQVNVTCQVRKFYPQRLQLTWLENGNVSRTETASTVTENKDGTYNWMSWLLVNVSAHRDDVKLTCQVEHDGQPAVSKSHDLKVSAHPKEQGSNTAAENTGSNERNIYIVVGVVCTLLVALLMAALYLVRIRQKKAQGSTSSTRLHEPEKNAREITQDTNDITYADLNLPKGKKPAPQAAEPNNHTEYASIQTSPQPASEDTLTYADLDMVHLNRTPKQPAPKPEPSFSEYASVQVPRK
# T1 sequence (Q08722 whole entry, looked up): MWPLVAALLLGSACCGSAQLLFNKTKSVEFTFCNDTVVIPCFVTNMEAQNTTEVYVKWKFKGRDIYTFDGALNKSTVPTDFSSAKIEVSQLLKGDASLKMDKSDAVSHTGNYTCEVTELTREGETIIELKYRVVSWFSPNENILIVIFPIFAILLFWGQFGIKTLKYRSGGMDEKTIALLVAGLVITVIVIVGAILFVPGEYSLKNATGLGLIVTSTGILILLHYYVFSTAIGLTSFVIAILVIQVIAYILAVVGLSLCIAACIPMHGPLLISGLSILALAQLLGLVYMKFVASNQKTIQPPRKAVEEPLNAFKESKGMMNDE
# Method in brief: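 First, His-tagged CD47 and Eu-labelled anti-His antibody met the compound for 30 min; next, site-specifically biotinylated SIRPalpha was added for 30 min; finally streptavidin-APC was added before reading the TR-FRET ratio.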
# [5] = molecular target: T1, Tyrosine-protein phosphatase non-receptor type substrate 1 (Homo sapiens) + Leukocyte surface antigen CD47 (Homo sapiens); test: CD47-SIRPalpha protein protein interaction - HTRF assay qHTS validation (AID 1347058; active = well fitted curve in the direction sought with a large enough effect in the signal ratio, not every such curve was filed as active; the % refers to the signal ratio;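 note: recombinant soluble extracellular CD47 with His tag and biotinylated SIRPalpha domains; series mostly up to about 38 µM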)
# Method in brief: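 TR-FRET read (Ch1/Ch2 ratio) of soluble extracellular CD47 and Avi-biotinylated SIRPalpha domains in PBS pH 7.4 with 0.05% IGEPAL; 7-point compound titration. Sequential 30 min room-temperature steps; non-biotinylated SIRPalpha as control inhibitor.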
# [6] = molecular target: T1, Tyrosine-protein phosphatase non-receptor type substrate 1 (Homo sapiens) + Leukocyte surface antigen CD47 (Homo sapiens); test: CD47-SIRPalpha protein protein interaction - Alpha assay qHTS validation (AID 1347059);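 note: bead proximity luminescence from CD47 binding SIRPalpha after compound preincubation with SIRPalpha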
# Method in brief: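 Biotinylated Avi-tagged SIRPalpha (25 nM) preincubated 30 min with compound, then His-tagged CD47 (12.5 nM) added 30 min; AlphaScreen with Ni-NTA acceptor and streptavidin donor beads. PBS pH 7.4, 0.05% IGEPAL, room temperature; 7-point titrations.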
# [7] = molecular target: Atrial natriuretic peptide receptor 1 (Homo sapiens) (UniProt P16066); test: Natriuretic polypeptide receptor (hNpr1) antagonism - Pilot screen (AID 1347049; calls by dose curve;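 note: agonist-evoked cGMP luminescence read 20 min after hNppA addition; series mostly up to about 58 µM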)
# Chain of Atrial natriuretic peptide receptor 1 (Homo sapiens) (P16066 whole entry, looked up): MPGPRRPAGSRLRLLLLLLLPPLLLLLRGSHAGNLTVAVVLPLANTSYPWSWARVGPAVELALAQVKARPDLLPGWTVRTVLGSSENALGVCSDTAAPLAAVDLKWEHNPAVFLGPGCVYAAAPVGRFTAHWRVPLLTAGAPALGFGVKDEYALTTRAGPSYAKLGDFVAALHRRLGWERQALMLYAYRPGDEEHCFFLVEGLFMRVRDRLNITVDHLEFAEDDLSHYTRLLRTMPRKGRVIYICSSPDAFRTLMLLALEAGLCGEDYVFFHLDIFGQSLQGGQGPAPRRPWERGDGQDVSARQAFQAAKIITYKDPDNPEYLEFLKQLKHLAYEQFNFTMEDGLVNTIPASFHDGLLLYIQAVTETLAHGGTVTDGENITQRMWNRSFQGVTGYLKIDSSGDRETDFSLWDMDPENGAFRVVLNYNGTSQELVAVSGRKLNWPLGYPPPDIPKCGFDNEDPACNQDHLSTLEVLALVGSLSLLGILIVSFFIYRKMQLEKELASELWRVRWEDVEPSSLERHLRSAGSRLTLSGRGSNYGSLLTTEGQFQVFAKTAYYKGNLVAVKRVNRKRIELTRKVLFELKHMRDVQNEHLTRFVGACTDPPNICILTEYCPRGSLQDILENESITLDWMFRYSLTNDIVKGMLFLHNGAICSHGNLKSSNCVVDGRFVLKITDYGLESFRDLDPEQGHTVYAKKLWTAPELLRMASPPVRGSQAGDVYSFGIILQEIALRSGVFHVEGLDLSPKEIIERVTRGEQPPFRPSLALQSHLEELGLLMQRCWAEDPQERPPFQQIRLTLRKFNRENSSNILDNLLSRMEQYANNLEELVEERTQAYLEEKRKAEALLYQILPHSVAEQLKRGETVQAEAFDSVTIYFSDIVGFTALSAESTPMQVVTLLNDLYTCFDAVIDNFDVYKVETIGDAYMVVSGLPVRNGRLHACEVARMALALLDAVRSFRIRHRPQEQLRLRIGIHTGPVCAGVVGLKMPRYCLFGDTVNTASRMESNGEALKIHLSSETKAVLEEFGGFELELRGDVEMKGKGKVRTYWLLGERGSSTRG
# Method in brief: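 HEK293 cells expressing hNpr1 and GloSensor cGMP luciferase, 1500/well, loaded with 2% GloSensor reagent 2 h, compound 30 min at room temperature; luminescence read before and 20 min after 0.1 nM hNppA stimulation.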
# [8] = qHTS of pediatric cancer cell lines to identify multiple opportunities for drug repurposing: Primary screen for TC32 cells (AID 1347089); note: nearly all actives have a fitted effect of over 60% in size
# Method in brief: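 Luminescent ATP read-out (CellTiter-Glo) of metabolically active TC32 cells after 48 h exposure. Concentration-response curves came from 11-point (MIPE, 0.78 nM–46 µM) or 8-point (NPC, 0.59 nM–46 µM) primary titrations; follow-up used 11 points.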
smiles,measurement,setting,value
CCCCC/C=C\CC(O)/C=C/c1cccc(CC(O)CCCCO)n1 (stereo not given),Potency,[1],inactive
same,Potency,[2],inactive
COc1ccc(Br)cc1S(=O)(=O)NC(=O)/C=C/c1ccccc1Cc1ccc2ccccc2c1,Potency,[3],inactive
same,Potency,[4],inactive
same,outcome,[5],inactive
same,Potency,[6],inactive
C#CCN1C(C)=C(C(=O)OC)C(c2cccc([N+](=O)[O-])c2)C(C(=O)OCC)=C1C (stereo not given),Potency,[7],inactive
same,Potency,[2],inactive
CCCCCCCCCCCCCCCCCCN(CCCCCCCCCCCCCCCCCC)CCCN(CCO)CCO,Potency,[3],inactive
same,Potency,[4],inactive
same,outcome,[5],inactive
same,Potency,[6],inactive
CC[C@H]1OC(=O)[C@H](C)[C@@H](O[C@H]2C[C@@](C)(OC)[C@@H](O)[C@H](C)O2)[C@H](C)[C@@H](O[C@@H]2O[C@H](C)C[C@H](NC)[C@H]2O)[C@](C)(O)C[C@@H](C)CN(C)[C@H](C)[C@@H](O)[C@]1(C)O,Potency,[3],inactive
same,Potency,[4],inactive
same,outcome,[5],inactive
CCC(CO)Nc1nc(NCc2ccccc2)c2ncn(C(C)C)c2n1 (stereo not given),Potency,[3],inactive
CCCCCCCCCCCCCCCCCC(=O)OC(CC(=O)O)C[N+](C)(C)C (stereo not given),Potency,[1],inactive
same,Potency,[3],inactive
same,Potency,[4],inactive
same,outcome,[5],inactive
same,Potency,[6],inactive
CC(C)(NS(=O)(=O)c1ccc(Oc2ccc(F)cc2)cc1)C(=O)NO,Potency,[3],inactive
same,Potency,[4],inactive
same,outcome,[5],inactive
same,Potency,[6],inactive
Clc1ccc(N2CCN(Cc3cc4ccccn4n3)CC2)cc1,Potency,[1],inactive
same,Potency,[3],inactive
same,Potency,[4],inactive
same,outcome,[5],inactive
same,Potency,[6],inactive
same,Potency,[2],inactive
C#C[C@]1(O)CC[C@H]2[C@@H]3CCC4=Cc5oncc5CC4(C)[C@H]3CCC21C (stereo not given in full),Potency,[3],inactive
O=C(O)CC1CC(c2ccccc2)=NO1 (stereo not given),Potency,[1],inactive
same,Potency,[2],10.6 µM (active)
S=c1[nH]c(-c2ccccc2)cn1-c1ccccc1,Potency,[3],inactive
same,Potency,[4],inactive
same,outcome,[5],inactive
COc1cc2nc(N3CCN(C(=O)OCc4ccccc4)C(C(=O)NC(C)(C)C)C3)nc(N)c2cc1OC (stereo not given),Potency,[1],inactive
O=C(Nc1ccc2[nH]ncc2c1)C1CCC1,Potency,[3],inactive
same,Potency,[4],inactive
same,outcome,[5],inactive
O=C(CCc1ccncc1)NNC(=O)N1Cc2ccccc2Oc2ccc(Cl)cc21,Potency,[3],inactive
same,Potency,[4],inactive
same,outcome,[5],inactive
same,Potency,[6],inactive
O=C1NC(O)=NC1(c1ccccc1)c1ccccc1,Potency,[3],inactive
same,Potency,[4],inactive
O=c1[nH]c2cc(C(F)(F)F)ccc2n1-c1cc(C(F)(F)F)ccc1O,Potency,[1],inactive
same,Potency,[3],inactive
same,Potency,[4],inactive
same,outcome,[5],inactive
same,Potency,[6],inactive
same,Potency,[2],inactive
CN(CCCOc1ccc(Cc2ccccc2)cc1)CCC(=O)O,Potency,[3],inactive
same,Potency,[4],inactive
same,outcome,[5],inactive
same,Potency,[6],inactive
S=C(S)OC1CC2CC1C1CCCC21 (stereo not given),Potency,[3],inactive
same,Potency,[4],inactive
same,outcome,[5],inactive
same,Potency,[6],inactive
O=C(Nc1ccc2c(c1)CCN(Cc1ncn[nH]1)C2)c1ccccc1-c1ccc(C(F)(F)F)cc1,Potency,[3],inactive
same,Potency,[4],inactive
same,outcome,[5],inactive
COc1ccc(-c2cc(=O)c3c(O)c(OC)c(OC)cc3o2)cc1O,Potency,[3],inactive
same,Potency,[4],inactive
Nc1nc(OCC2CCCCC2)c2[nH]cnc2n1,Potency,[3],inactive
same,Potency,[4],inactive
same,outcome,[5],inactive
CCOC(=O)N1CCN(/[N+]([O-])=N/Oc2ccc([N+](=O)[O-])cc2[N+](=O)[O-])CC1,Potency,[1],10.4 µM (active)
same,Potency,[3],inactive
same,Potency,[4],inactive
COCCOc1cc2ncnc(Cl)c2cc1OCCOC,Potency,[3],inactive
same,Potency,[4],inactive
same,outcome,[5],inactive
same,Potency,[6],inactive
CC(C)c1cccc(C(C)C)c1N1C(=O)c2ccc(O)cc2C1=O,Potency,[3],inactive
same,Potency,[4],inactive
same,outcome,[5],inactive
same,Potency,[6],inactive
Nc1ccn([C@@H]2O[C@H](CO)[C@@H](O)[C@@H]2O)c(=O)n1,Potency,[3],inactive
Fc1ccc2[nH]c(CN3CCN(c4ccccn4)CC3)cc2c1,Potency,[3],inactive
same,Potency,[4],inactive
same,outcome,[5],inactive
O=C(c1cc(O)c(O)c([N+](=O)[O-])c1)c1ccccc1F,Potency,[1],inactive
same,Potency,[3],inactive
same,Potency,[4],inactive
same,Potency,[6],inactive
same,Potency,[2],inactive
Nc1nc2ccc(Cl)cc2n2c(-c3ccccc3)nnc12,Potency,[3],inactive
same,Potency,[4],inactive
same,outcome,[5],inactive
same,Potency,[6],inactive
O=C(O)/C=C/C(O)c1ccc(Cl)cc1 (stereo not given),Potency,[1],inactive
same,Potency,[2],inactive
O=C(CCSCc1ccco1)NNC(=O)N1Cc2ccccc2Oc2ccc(Cl)cc21,Potency,[3],inactive
same,Potency,[4],inactive
same,outcome,[5],inactive
COCCOc1cc2nc[nH]c(=O)c2cc1OCCOC,Potency,[3],inactive
same,Potency,[4],inactive
same,outcome,[5],inactive
CCNC(=O)[C@H]1O[C@@H](n2cnc3c(N)nc(NCCc4ccc(CCC(=O)O)cc4)nc32)[C@H](O)C1O (stereo not given in full),Potency,[3],inactive
same,Potency,[4],inactive
same,outcome,[5],inactive
same,Potency,[6],inactive
O=C1NCc2c1c1c3ccccc3[nH]c1c1[nH]c3ccccc3c21,Potency,[3],inactive
same,Potency,[4],inactive
same,outcome,[5],inactive
same,Potency,[6],inactive
CO[C@H]1O[C@@H]2O[C@]3(C)CC[C@@H]4[C@@H](C)CC[C@H]([C@H]1C)[C@]24OO3,Potency,[3],inactive
same,Potency,[4],inactive
same,outcome,[5],inactive
same,Potency,[6],inactive
NC(=O)C(c1ccccc1)(c1ccccc1)[C@@H]1CCN(CCc2ccc3c(c2)CCO3)C1,Potency,[3],inactive
same,Potency,[8],inactive
